# Experimental data: PubChem BioAssay AID624300 (Southern Research Specialized Biocontainment Screening …, 2012)
# Screen size: about 2,400 compounds; about 360 (15%) were called active.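 How the source made its calls: active means viability falls under 70% at one or more tested concentrations, taken as toxicity; inactive means viability stays over 70% at every dose.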 Only a sample is shown. Results with a measured potency or affinity are listed apart.
# Test: HeLa cell cytotoxicity, dose response, cytotoxicity control for MgcRacGAP inhibitor project (AID 624300)
# Conditions: CellTiter-Glo luminescence, 24 h; series mostly up to 100 µM
row,SMILES,outcome
1,COc1cc(/C=N\NC(=O)c2c(C)nc3cc(C)ccn23)ccc1O,inactive
2,CN(C)c1ccc(NC(=O)CN2C(=O)c3ccccc3C2=O)cc1,inactive
3,COc1ccc(Nc2ccc3ccccc3c2)cc1,inactive
4,O=C(NN=Cc1ccc(O)cc1O)c1ccccc1NS(=O)(=O)c1cccs1,inactive
5,COc1ccc(C=C2C(=O)c3ccccc3C2=O)cc1O,inactive
6,O=S1(=O)N=C(Nc2ccc(O)cc2)c2ccccc21,inactive
7,COc1ccc(O/C(=N\S(=O)(=O)c2ccccc2)c2ccccc2)cc1,inactive
8,O=C1C(Cl)=C(NCCc2ccccc2)C(=O)c2ccccc21,inactive
9,O=C(CNC(=O)c1cccnc1)N/N=C/c1ccc(O)cc1O,inactive
10,COc1cc(/C=C/C(=O)OCC(=O)c2ccc[nH]2)ccc1O,inactive
11,COCCNCC(=O)Nc1nc(C)cs1,inactive
12,Cc1ccc(CNc2ccc(N3CCOCC3)cc2)s1,inactive
13,CN(C1CCCCC1)S(=O)(=O)c1cccc2nsnc12,inactive
14,COc1cc(/C=N/NC(=O)C2CCN(CC(O)COCc3ccccc3)CC2)ccc1O (stereo unspecified),inactive
15,COc1cc(/C=N/NC(=O)CNC(=O)c2ccco2)ccc1O,inactive
16,O=C(/C(=C/c1ccccc1)n1cncn1)c1ccc(Cl)cc1Cl,inactive
17,Cc1ccn2c(Nc3ccc4c(c3)OCO4)c(-c3ccc(O)cc3)nc2c1,inactive
18,COc1cc(-c2nc3cnccn3c2Nc2ccc(C)cc2)ccc1O,inactive
19,CCOc1ccc(N)cc1OC,inactive
20,Cc1cc(Cl)cc2sc(=S)[nH]c12,inactive
21,NC(=S)N/N=C/c1cccc(O)c1O,inactive
22,O=C(CNc1ccc2c(c1)OCO2)N/N=C\c1ccccc1Cl,inactive
23,Cc1ccc(C2CC(=O)N3CN(c4ccc(Br)cc4)CSC3=C2C#N)o1 (stereo unspecified),inactive
24,OC1CCN(C(=S)Nc2ccc(Nc3ccccc3)cc2)CC1,inactive
25,Nc1ccc(N2CCN(c3ccc(Cl)c(Cl)c3)CC2)cc1,inactive
26,CCN(Cc1ccncc1)Cc1ccc(OC)c(OC)c1,inactive

row,SMILES,outcome
1,COc1ccc(NC2CCCN(C(=O)COc3ccc(Cl)cc3C)C2)cc1OC (stereo unspecified),inactive
2,COc1ccc(NC(=O)n2ncc3c(C)cccc32)cc1OC,inactive
3,CCCC(=Nc1ccc(N)cc1)C1=C(O)C(C(=O)OC)C(C)(C)CC1=O (stereo unspecified),inactive
4,COC(=O)NCC(c1ccc2c(c1)OCO2)N1CCN(c2ccc(OC)cc2)CC1 (stereo unspecified),inactive
5,COc1ccc(N2CCN(C(CNC(=O)CC(C)(C)C)c3ccc4c(c3)OCO4)CC2)cc1 (stereo unspecified),inactive
6,COc1cc2c(cc1N)-c1ccc(N)cc1C2=O,inactive
7,COc1cc(/C=C/CN2CCN(Cc3ccc(C)o3)C(CCO)C2)ccc1O (stereo unspecified),inactive
8,COc1ccc(/C=N/NC(=O)c2cc[n+]([O-])cc2)cc1O,inactive
9,Cc1ccc(O)c(C=Nc2ccc3[nH]ncc3c2)c1,inactive
10,Nc1ccc2nc(C3CCCCC3)[nH]c2c1,inactive
11,CCOC(=O)C1Nc2ccc(C(=O)O)cc2C2C=CCC12 (stereo unspecified),inactive
12,CCOc1cc(/C=N/N2CCN(Cc3ccccc3)CC2)ccc1O,inactive
13,Cc1sc2nc(CN3CCOCC3)nc(N3CCOCC3)c2c1C,inactive
14,O=S(=O)(Nc1ccccc1F)c1cccc(NC(=S)NCCN2CCOCC2)c1,inactive
15,CCN(CC)c1ccc(NC(=O)CN(C)Cc2cccs2)cc1,inactive
16,O=C1/C(=C\c2ccccc2)CN(C(=O)CCN2CCCCC2)C/C1=C/c1ccccc1,inactive
17,CN(C)S(=O)(=O)c1cc(NC(=O)CNCCN2CCOCC2)ccc1Cl,inactive
18,COc1cc(/C=N/NC(=O)c2cc(C)oc2C)ccc1O,inactive
19,COC(=O)/C(=C/Nc1ccc(O)cc1)[N+](=O)[O-],inactive
20,Nc1ccc2c(c1)Cc1cc(N)c(Cl)cc1-2,inactive
21,COc1cc(C(C)n2nnc3ccccc32)ccc1O (stereo unspecified),inactive
22,COc1ccccc1OCCCCCCN1CCOCC1,inactive
23,COCCNC(=S)Nc1cc(OC)c(OC)cc1C#N,inactive
24,Cc1ccnc(Nc2nc(-c3ccc(O)cc3)cs2)c1,inactive
25,Cc1cc(NS(=O)(=O)c2ccc(Nc3nc(-c4ccc(O)cc4)cs3)cc2)no1,inactive
26,Oc1ccc(-c2csc(Nc3ccccn3)n2)cc1,inactive

row,SMILES,outcome
1,Cc1cc(O)ccc1Nc1nc(-c2cccs2)cs1,inactive
2,CC(=O)Nc1cccc(-c2csc(NCc3ccccc3)n2)c1,inactive
3,Cc1nc2ncccn2c1-c1csc(Nc2ccc(O)cc2)n1,inactive
4,NS(=O)(=O)c1ccc(Nc2nc(-c3ccc(O)cc3)cs2)cc1,inactive
5,CC(C)Oc1ccc(OCCn2c(=S)[nH]c3c(N)ncnc32)cc1,inactive
6,CSc1ccccc1NC(=O)CN(C)C(C)C(=O)NCc1ccc2c(c1)OCO2 (stereo unspecified),inactive
7,COc1cc(/C=C/C(=O)OCC(=O)Nc2ccc3c(c2)OCO3)ccc1O,inactive
8,Nn1c(=S)[nH]c2sc3c(c2c1=O)CCCC3,inactive
9,Cc1cc(C)c(OCC(O)CN2CCN(C(=O)c3ccccc3)CC2)c(C)c1 (stereo unspecified),inactive
10,COc1nc(Nc2ccc(O)cc2)nc(OC(C(F)(F)F)C(F)(F)F)n1,inactive
11,O=C(c1cccc(F)c1)N1CCN(Cc2cccc(Br)c2)CC1,inactive
12,OCCN1CCN(C(=S)Nc2cccc(C(F)(F)F)c2)CC1,inactive
13,N#CC1=C(S)N(c2ccc(F)cc2)C(c2cccs2)NC1=O (stereo unspecified),inactive
14,O=C(O)c1ccc(-c2ccc(/C=c3/sc4nc5ccccc5n4c3=O)o2)cc1Cl,inactive
15,O=S(=O)(c1ccc2ccccc2c1)N1CCN(C2CCN(Cc3ccccc3)CC2)CC1,inactive
16,O=C(CCCCCNC(=O)c1ccccc1)N/N=C/c1ccc(O)cc1O,inactive
17,O=S(=O)(O)c1cc(Cl)cc(N=Nc2ccc(O)cc2O)c1O,inactive
18,CCc1cc(-c2n[nH]c(CCC(=O)O)c2-c2nc3ccccc3n2C)c(O)cc1O,inactive
19,COc1ccc2c(c1)Sc1ccccc1N2,inactive
20,Cn1cnc2cc(NCc3ccccc3O)ccc21,inactive
21,CCN(CC)c1ccc(N=Cc2ccccc2[N+](=O)[O-])cc1,inactive
22,CC(=O)OCCNc1cc(N2CCN(C)CC2)c2noc3c2c1C(=O)c1ccccc1-3,inactive
23,CCOc1cc(/C=N\n2nnnc2N)ccc1O,inactive
24,CCOc1cc(/C=N/NC(=O)CCn2nc(C)cc2C)ccc1O,inactive
